According to PubChem BioAssay AID431 (Sanford-Burnham Center for Chemical Genomics, 2006):
In all, about 63,000 compounds went through this assay and about 1,100 (1.7%) were called active.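 How the source made its calls: active means compounds whose percent cytotoxicity in the single-dose primary screen, scaled between solvent and toxic-drug controls, exceeds 50; inactive means the rest.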 Shown is part of a subset that was picked to be rich in actives. Entries with a potency or affinity are not part of this list.

test: cytotoxicity in KRAS-transformed pancreatic duct cells, primary screen, cell-based, fluorescence, HTS (AID 431); conditions: HPDE-C7K KRASV12 cells, Alamar Blue viability, 48 h; at 10 µM; hits give high values;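 further: 0% = DMSO solvent wells and 100% = doxorubicin-treated wells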

| SMILES | cytotoxicity |
| --- | --- |
| CCOC(=O)c1c(CNCCN(CC)CC)n(C)c2cc(Br)c(OC)cc12 | 71.2% (active) |
| Cc1ccc(C2c3c(oc4cc(C)c(C)cc4c3=O)C(=O)N2CCCN2CCOCC2)cc1 (configuration not stated) | -5.4% (inactive) |
| O=C(Nc1nnc(-c2cccs2)o1)c1cccc(Oc2ccccc2)c1 | 35.3% (inactive) |
| C=CCc1ccccc1OCC(O)CN1CCN(c2ccccc2OC)CC1 (configuration not stated) | 6.9% (inactive) |
| COc1ccc(COC(=O)c2ccc(N3CCCC3=O)cc2)cc1F | 0.9% (inactive) |
| Cn1cnnc1SCc1ccc(C#N)cc1 | 2.3% (inactive) |
| CCOC(=O)N1CCC(N2CCN(S(=O)(=O)CC)CC2)CC1 | 3.6% (inactive) |
| COc1ccc(-n2ccnc2SCC(=O)NCc2ccc3c(c2)OCO3)cc1 | 3.4% (inactive) |
| C=CCNc1ncnc2c1ncn2C1OC(CO)C(O)C1O (configuration not stated) | 53.6% (active) |
| CCC(=O)Oc1ccc(-c2nc(-c3cccnc3)no2)cc1 | -6.1% (inactive) |
| COc1ccc(Nc2nc3ccccc3nc2C)cc1 | 20% (inactive) |
| O=C(C1=C(O)C(=O)N(CCN2CCOCC2)C1c1ccccc1)c1cccs1 (configuration not stated) | -12.1% (inactive) |
| Cc1ccc(C2(C)NC(=O)N(CC(=O)Nc3ccc4c(c3)OCO4)C2=O)cc1 (configuration not stated) | -4.8% (inactive) |
| c1ccc(N2CCN(c3nnnn3-c3ccccc3)CC2)cc1 | -3.6% (inactive) |
| COC(=O)c1ccc(CSc2nc3c(cnn3-c3ccc(F)cc3)c(=O)[nH]2)o1 | 1.7% (inactive) |
| O=C(CC(c1ccco1)C1CCCCC1=O)c1ccco1 (configuration not stated) | 14.2% (inactive) |
| Cc1nc(NC(=O)c2ccccc2)sc1-c1csc(NCc2ccco2)n1 | 73.6% (active) |
| Cc1ccc(-n2c(SCC(=O)NCc3ccco3)nc3sc(C)c(C)c3c2=O)cc1 | -4% (inactive) |
| COc1cccc(NC(=O)NC2CCN(Cc3nnnn3Cc3ccc(F)cc3)CC2)c1 | -3.4% (inactive) |
| CCOc1ccccc1N(CC(=O)NCc1ccc(OC)cc1)S(C)(=O)=O | -11.2% (inactive) |
| Cc1ccc(Nc2nc(N)nc(CN3CCN(Cc4ccc5c(c4)OCO5)CC3)n2)c(C)c1 | -5.2% (inactive) |

| SMILES | cytotoxicity |
| --- | --- |
| N#C/C(Cn1c[n+](NC(=O)Nc2ccccc2)cn1)=N/O | -6.9% (inactive) |
| CC(=O)Nc1ccc(S(=O)(=O)N2CCN(c3cc(C)nc4ccccc34)CC2)cc1 | -3.8% (inactive) |
| Cc1ccc2[nH]c(C)c(CN(C)C3CCN(C)CC3)c(=O)c2c1 | -9.9% (inactive) |
| Cn1c(=O)oc2cc(S(=O)(=O)NC3CCCc4ccccc43)ccc21 (configuration not stated) | -4% (inactive) |
| CCOc1ccccc1OCC(=O)O | 6.8% (inactive) |
| Cc1cccc(N2CCN(C(=O)CCn3c(=S)[nH]c4cc5c(cc4c3=O)OCO5)CC2C)c1 (configuration not stated) | 62.5% (active) |
| c1nc(N2CCN(Cc3ccc4c(c3)OCO4)CC2)c2[nH]cnc2n1 | -0.7% (inactive) |
| COc1ccc(N2CSC3=C(C#N)C(c4ccc(OC)c(OC)c4)CC(=O)N3C2)c(OC)c1 (configuration not stated) | -12% (inactive) |
| COC(=O)C(NC(=O)c1ccccc1)=C(C)C | -16.9% (inactive) |
| O=C(NCc1ccccn1)c1ccc(/C=N/O)nc1 | 0.9% (inactive) |
| COCCn1c(C)cc(C(=O)CSc2nnc(-c3cccnc3)n2-c2ccccc2F)c1C | -8% (inactive) |
| CCNC(=O)C1CC(=O)N(Cc2ccc3c(c2)OCO3)C(=Nc2ccc(F)cc2)S1 (configuration not stated) | 62.1% (active) |
| CCOc1ccc(-c2n[nH]c(C)c2Oc2ccc(OC)cc2)c(O)c1 | 16% (inactive) |
| CCn1c(=N)n(CC(O)COc2cccc(C)c2)c2ccccc21 (configuration not stated) | 23.6% (inactive) |
| CCNc1sc(C(=O)c2cccs2)c(N)c1-c1nc2ccccc2s1 | 74.9% (active) |
| N#CCSc1nnc2c(Cl)cc(Cl)cn12 | 7.2% (inactive) |
| Cc1cc(C)n(-c2nnc(C)n2/N=C/c2ccccc2OCc2ccccc2Cl)n1 | 43.9% (inactive) |
| CCOC(=O)c1[nH]c2c(c1C)C(=O)CC(c1ccco1)C2 (configuration not stated) | 59.2% (active) |
| CC(C)CCOc1cccc(OCC(=O)N(C)C2CCS(=O)(=O)C2)c1 (configuration not stated) | 4.8% (inactive) |
| COc1ccc(C(CC(=O)O)NS(=O)(=O)c2ccc(C)cc2)cc1OC (configuration not stated) | -5.1% (inactive) |
| CCOc1cc(NC(=O)c2ccccn2)c(OCC)cc1NC(=O)CC(C)C | 9.9% (inactive) |

| SMILES | cytotoxicity |
| --- | --- |
| c1ccc(-c2ccc(-n3ccnc3)cc2)cc1 | 2.4% (inactive) |
| CCOC(=O)C1=C(CS(=O)(=O)c2ccccc2)NC(=O)NC1c1ccccc1OCC (configuration not stated) | -3.7% (inactive) |
| C=CCn1c(SCC(=O)Nc2ccc(N(C)C)cc2)nnc1-c1cccc(C)c1 | 33% (inactive) |
| COc1ccc(OC)c(NC(=O)CNC(=O)Cn2cnc3ccccc3c2=O)c1 | 2.3% (inactive) |
| CCOC(=O)N1CCN(C(=O)c2ccccc2CCc2ccccc2)CC1 | 12.2% (inactive) |
| COc1ccc(OC)c(Nc2nc(-c3sc(N)nc3C)cs2)c1 | 37.6% (inactive) |
| CC(C)C[C@H](NC(=O)NCc1ccc(Cl)cc1)C(=O)O | 5.3% (inactive) |
| COc1ccc(CCNC(=O)c2ccncc2)cc1OC | -13.2% (inactive) |
| Cn1c(=O)c2ccccc2n(Cc2ccccc2F)c1=O | 2.5% (inactive) |
| CC(=O)N[C@H]1C[C@@H]1c1ccccc1 | 6.6% (inactive) |
| COc1ccc(-c2noc(COc3ccc4ccccc4c3Br)n2)cc1OC | 58% (active) |
| Clc1ccc(OCc2nc(-c3ccccn3)n[nH]2)cc1 | 47.8% (inactive) |
| CCOC(=O)c1c(NC(=O)CSc2n[nH]c(N)n2)sc(CC)c1C | 0% (inactive) |
| CCOC(=O)N1CCN(c2c(N3CC=C(c4ccccc4)CC3)c(=O)c2=O)CC1 | -2.9% (inactive) |
| Clc1ccc(-n2ncc3c(NCc4ccco4)ncnc32)cc1 | 8.8% (inactive) |
| Nc1ncn(C(=O)c2ccco2)n1 | 4.4% (inactive) |
| CCC1(C)Cc2c(sc3nc4n(c(=O)c23)CCS4)CO1 (configuration not stated) | 20.1% (inactive) |
| CCN(C(=O)COc1ncnc2ccc(Br)cc12)C1CCS(=O)(=O)C1 (configuration not stated) | -5.5% (inactive) |
| CCC(=O)N/C=C/n1cnc2cc(C(F)(F)F)ccc21 | 15.3% (inactive) |
| CCNc1nc(NC(C)C)nc(N(C#N)CCOc2ccc(Cl)cc2Cl)n1 | 109% (active) |
